rCAG RNA binder: binds r(CAG) RNA repeats; AID 651821; inhibition, % at 3 µM; r(CAG) RNA repeat, TO-PRO-1 dye displacement fluorescence; 370,000 tested, 1.3% active;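 active = inhibition above the plate cutoff, the mean of all test compounds on that plate plus 3 SD, cut at about 35% in these data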;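 also: higher means more dye released from RNA so lower well fluorescence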
NadD block: blocks S. aureus nicotinate mononucleotide adenylyltransferase. purified NadD enzyme, colorimetric absorbance read-out. inhibition, % at 20 µM. 360,000 tested, 0.78% active. AID 602399; in the data active = inhibition above about 26%
NR3A LBD binder: NR3A (human) ligand-binding domain modulation | NR3A LBD differential scanning fluorimetry, Tm shift; 0% = protein alone, 100% = glycine-bound protein | Tm shift relative to glycine control, % at 25 µM | 340,000 tested, 2.5% active | AID 1259313;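 active = melting temperature shift of at least 10% of the positive control shift, at one fixed dose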
FAS-TE inh: inhibitors of human fatty acid synthase thioesterase domain. recombinant FAS-TE, OMFH fluorogenic substrate, fluorescence endpoint. inhibition, % at 15 µM. P49327. AID 602261. 360,000 tested, 0.67% active;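 active = compounds whose normalised, plate-corrected inhibition of enzyme fluorescence in the single-dose primary screen is 50% or more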
rCAG binder conf: r(CAG) RNA repeat binding, confirmation | TO-PRO-1 dye displacement fluorescence | inhibition, % at 3 µM | shares compounds with rCAG RNA binder | 4,300 tested, 70% active;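 active = inhibition above a per-plate cutoff, the mean inhibition of sample wells plus 3 SD, cut at about 35% in these data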;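 also: loss of TO-PRO-1 fluorescence as compound displaces dye from 1x1 AA loop RNA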
DNA CAG counter: counter-screen for rCAG RNA binders: DNA CAG dye complex inhibitors. shares compounds with rCAG RNA binder. d(CAG) DNA oligo TO-PRO-1 dye displacement, fluorescence. inhibition, % at 3 µM. 4,300 tested, 94% active;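 active = inhibition above its plate's cutoff, the mean test-well inhibition plus 3 SD, cut at about 4.8% in these data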;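 also: hits displace the dye from DNA and so lower well fluorescence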
A number is an active result; n = inactive; x = no result shown. In the library only some 4.3% were active in any assay of this set; here they are far more common.

SMILES	rCAG RNA binder	NadD block	NR3A LBD binder	FAS-TE inh	rCAG binder conf	DNA CAG counter
COC(=O)C[C@H]1CC[C@@H]2[C@H](COc3ccc(NS(C)(=O)=O)cc3C(=O)N2C)O1	n	x	x	x	x	x
O=C(COC(=O)c1cc(S(=O)(=O)Nc2ccccc2Cl)ccc1O)Nc1nc2ccccc2s1	42.8	n	23.8	n	68.7	31.2
Cc1ccc2c(c1)c(CC(=O)Nc1ccc(C)c(F)c1)c(C(=O)O)n2C	49	n	n	n	44	13
COc1ccc(OC)c(NC(=O)c2c(NC(=O)CCC(=O)O)sc3c2CCCCC3)c1	41	n	n	n	49	17
O=C(N=Nc1c(O)[nH]c2ccccc12)c1cc(NS(=O)(=O)c2cccs2)cc(NS(=O)(=O)c2cccs2)c1	67.2	n	n	n	73.0	35.4
O=C(O)c1cccc(NC(=O)c2cc(NC(=O)c3ccccc3)cc(NC(=O)c3ccccc3)c2)c1	66	n	n	n	60	24
Cc1ccc(-c2[nH]c(-c3ccc(C(=O)O)cc3)nc2-c2ccccc2)cc1	70	n	n	n	58	18
Cc1cc(-c2nnc(SCC(=O)Nc3cccc4ccccc34)n2N)n[nH]1	n	x	x	x	x	x
O=C(O)c1cccc(NS(=O)(=O)c2ccc(Oc3ccc(S(=O)(=O)Nc4cccc(C(=O)O)c4)cc3)cc2)c1	47.4	n	n	n	n	n
O=C(/C(=N/N=C/c1ccc(O)c(O)c1)c1ccccc1)c1ccccc1	37	n	21	n	51	27
Cc1ccccc1CN1CCCCC(NC(=O)c2ccc(Br)cc2)C1=O (configuration not stated)	n	x	x	x	x	x
COC(=O)Nc1ccc2c(c1)OCO2	n	n	n	n	x	x
COC(=O)c1sc(NC(=S)NC(=O)c2ccccc2Cl)nc1C	n	n	n	n	x	x
CC1(C(=O)NS(=O)(=O)Cc2cccc(Cl)c2)CCN1C(=O)C/C=C/c1ccccc1 (configuration not stated)	39	n	x	n	35	8.3
COc1ccc(C(=O)OCCCN(C)C2CN(Cc3cn(Cc4cccc(F)c4)nn3)S(=O)(=O)C2)cc1OC (configuration not stated)	n	x	x	x	x	x
N#Cc1c(SCC(=O)Nc2nccs2)sc2c(O)cc(=O)[nH]c12	71.2	n	n	n	51.7	23.7
C[C@H](CO)N1C[C@H](C)[C@@H](CN(C)C(=O)Nc2ccc(C(F)(F)F)cc2)OCc2cn(nn2)CCCC1=O	n	x	x	x	x	x
CC(C)Cn1nc(NS(=O)(=O)c2cccc3nonc23)c2cc3ccccc3nc21	53	n	n	n	39	12
CN(C)c1ccc(Cn2c(=O)n(Cc3ccc(C(=O)NCC4COC4)cc3)c(=O)c3ccccc32)cc1	n	x	x	x	x	x
N#Cc1c(NCCCO)nc(-c2ccco2)c2c1CCCC2	n	n	n	n	x	x
Cn1c(SCC2CCC2)nnc1-c1ccco1	n	x	x	x	x	x
COc1ccc(C(=O)NC(=S)Nc2ccc(S(=O)(=O)Nc3cc(C)on3)cc2)cc1OC	34.7	n	n	n	36.3	6.5
CCOC(=O)CC1=C(C(=O)OCC)C(c2cccnc2)C(C#N)=C(N)O1 (configuration not stated)	n	n	n	n	x	x
COP(=O)(CC(=O)C(Cc1ccccc1)NC(=O)OC(C)(C)C)OC (configuration not stated)	n	x	x	x	x	x
CC(C)c1c(C(=O)Nc2ccccc2)c(-c2ccccc2)c(-c2ccc(F)cc2)n1CC[C@@H](O)C[C@@H](O)CC(=O)O	37.4	n	x	n	36.2	9.9
SMILES	rCAG RNA binder	NadD block	NR3A LBD binder	FAS-TE inh	rCAG binder conf	DNA CAG counter
Cc1ccc(S(=O)(=O)Nc2c(C(=O)O)[nH]c3ccccc23)c(C)c1	58	n	n	n	n	7.3
Nc1nc2c(c(=O)[nH]1)C(c1ccccc1)C1=C(N2)c2ccccc2C1=O (configuration not stated)	61.8	n	n	n	n	26.6
COc1ccccc1C(=O)Nc1cccc(S(=O)(=O)N2CCCC2)c1	n	n	n	n	x	x
COc1cc(/C=C2/C(=O)NN(c3ccc(Cl)cc3)C2=O)cc(OC)c1O	37.2	n	n	n	n	4.5
Cc1ccc(C(=O)Nc2ccccc2C(=O)O)cc1S(=O)(=O)NC1CCCCC1	70	n	n	n	61	22
Cc1ccccc1C(=O)NC1CCCCN(Cc2cccc(C(F)(F)F)c2)C1=O (configuration not stated)	n	x	x	x	x	x
O=C(Nc1cccc(S(=O)(=O)Nc2ccccc2Cl)c1)c1ccc(N2CCCC2)c([N+](=O)[O-])c1	61.1	n	10.8	n	43.6	21.5
Nc1nonc1N/N=C/c1c(O)ccc2ccccc12	40	n	25	n	n	15
Cc1cc(Br)cn2c(Cc3cccc(Cl)c3)c(-c3ccco3)nc12	41.7	n	x	n	n	5.2
O=C(OC1CCOC1=O)c1cccc(S(=O)(=O)Nc2cccc(Cl)c2)c1 (configuration not stated)	35	n	n	n	n	9.1
COc1ccc(C(=O)O/N=C(\N)c2ccncc2)cc1OC	n	n	n	n	x	x
C=CCCC1CN(Cc2ccc(OC)cc2)S(=O)(=O)c2c(Oc3cc(C)c(C)c(C)c3)cccc2O1 (configuration not stated)	n	x	x	x	x	x
O=C(NN=C1CCN(Cc2ccccc2)CC1)c1cc2ccccc2cc1O	52	42	n	n	57	30
Cc1onc(-c2ccccc2Cl)c1C(=O)Nc1nnc(-c2cccc([N+](=O)[O-])c2)s1	41.9	n	n	n	n	7.4
CCOC(=O)[C@@]12CN(C(=O)OC(C)(C)C)CC=C1N(Cc1ccc(OC)cc1)C(=O)[C@H]2CC(=O)N1CCCC1	n	x	x	x	x	x
CCOc1ccc(C(=O)Nc2cccc(C(=O)O)c2)cc1Cl	n	n	n	n	x	x
O=C1/C(=C/c2ccco2)SC(=S)N1c1cccnc1	64.7	n	n	n	55.2	25.6
COC(=O)c1ccc(NC(=O)Nc2ccccc2F)cc1	n	n	n	n	x	x
Cc1cc(-c2ccc([N+](=O)[O-])cc2)nc2ccccc12	n	n	n	n	x	x
CCOC(=O)Cc1cc(=O)n2[nH]c(-c3ccccc3)c(-c3ccccc3)c2n1	40	n	n	n	43	15
CCOC(=O)N1CCC(=NNC(=O)c2cc3ccccc3cc2O)CC1	37	n	n	n	n	11
Cc1ccc(CSc2nnc(-c3cccs3)o2)cc1C	n	x	x	x	x	x
Cc1cc(C)cc(NS(=O)(=O)c2cc3[nH]c(=O)c(=O)[nH]c3cc2C)c1	n	n	n	n	x	x
CCOC(=O)C1=CCN(S(=O)(=O)c2ccc(Br)cc2)C1c1ccc(F)cc1 (configuration not stated)	n	x	x	x	x	x
C/C(=N\NC(=O)c1cc2ccccc2cc1O)c1cccs1	50	n	14	n	n	n
CCOC(=O)[C@H]1[C@H]2COc3ccc(Cl)cc3[C@@H]2N2C(=O)c3cc(OC)ccc3NC(=O)[C@@]12C	n	n	n	n	x	x
